Measurements: PubChem BioAssay AID686971 (National Center for Advancing Translational Sciences (NCATS), 2013)
Hit rate of the full screen: of about 360,000 compounds, about 7,500 (2.1%) were called active. Another 8% or so got no clear call; they are omitted. The list comes from a sample in which actives are over-represented; it also holds similar structures and randomly drawn compounds. Values without a mark were called inactive. Calls follow the shape of the dose curve; as a rule, active = well fitted cell-killing curve with a large enough effect; inconclusive = small, poorly fitted or top-dose-only effect, or effect the other way, or another doubt; inactive = no such curve, though single readings can be large or run the other way.

Assay: qHTS for induction of synthetic lethality in tumor cells producing 2HG: qHTS for the HT-1080-IDH1KD cell line;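 as to activity, negative = toxicity: 0% = DMSO wells and -100% = cell-free medium wells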
Conditions: HT-1080 IDH1 knockdown viability, ATP luminescence, 48 h; series mostly up to 46.1 µM; activity, negative = toxicity: at the top concentration
In short: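 Knockdown cells (IDH1KD HT-1080) received compounds 2 h after plating at 750 cells/well and were kept 48 h at 37 °C in 5% FBS RPMI. A CellTiter-Glo luminescence read gave % activity for curve fitting.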
Potency is read from the fitted curve at half-maximal effect.

Row | Structure (SMILES) | activity, negative = toxicity [%] | Potency
1 | CS(=O)(=O)Nc1cccc(C2=NN(C(=O)c3cccc(F)c3)C(c3cccs3)C2)c1 (centres undefined) | -23.8 | 
2 | CCCCN1C(=O)C(CC(=O)NCc2cccs2)CC(C(=O)N2CCCCCC2)=C1C (centres undefined) | 15.9 | 
3 | COc1ccccc1Cc1c(-c2ccc(Cl)cc2)nc2ccc(Cl)cn12 | -22.2 | 
4 | Nc1ccccc1-c1nc2ccncc2[nH]1 | -0.0305 | 
5 | Fc1ccc2[nH]c3c(N4CCN(Cc5ccc6c(c5)OCO6)CC4)ncnc3c2c1 |  | 23.1 µM (active)
6 | Cc1c(CN2CCC(CO)(CCOc3ccccc3)CC2)[nH]c2ccc(Cl)cc12 |  | 23.1 µM (active)
7 | O=C(COC(=O)c1cc[n+]([O-])cc1)Nc1ccc(Cl)c(C(F)(F)F)c1 | 0.909 | 
8 | COc1ccc(NC2CCCN(C(=O)c3ccccc3-c3ncc[nH]3)C2)cc1 (centres undefined) | -0.498 | 
9 | FC(F)(F)c1cccc(-c2nc3ccccc3n2C(c2ccccc2)c2nc3ccccc3[nH]2)c1 (centres undefined) | -15.5 | 
10 | CCOC(=O)C1=CC[C@@H](c2ccccc2)N(S(=O)(=O)c2ccc(C)cc2)[C@H]1c1cccc(OC)c1 | 4.62 | 
11 | O=C(O)CSc1nnc(-c2ccc3c(c2)OCO3)n1-c1ccccc1 | 8.8 | 
12 | N#CCCC(C#N)(c1cccnc1)N1CCOCC1 (centres undefined) | 5.2 | 
13 | COc1ccc(CNC(=O)/C(C#N)=C/c2cccc(OC)c2OC)cc1 |  | 25.9 µM (active)
14 | NC(Cc1ccc(F)cc1)c1csc(Nc2nncc3ccccc23)n1 (centres undefined) |  | 25.9 µM (active)
15 | CC1(Oc2cccc(F)c2)CCN(Cc2ccccc2OC(F)F)C1 (centres undefined) | 15.1 | 
16 | Cc1cc2oc(=O)cc(CN(C)Cc3ccccc3)c2cc1Cl | 2.28 | 
17 | COCCNC(=O)C1C(=O)Nc2ccccc2C(=O)N1c1ccc2c(c1)OCCO2 (centres undefined) | 21.6 | 
18 | COc1cccc(C(=O)Nc2nnc(S(=O)(=O)N3CCCCC3)s2)c1 | -13 | 
19 | COCC1CCCCN1C(=O)c1cc(COc2ccc(C)c(C)c2)on1 (centres undefined) | -3.35 | 
20 | COc1cc2c(cc1OC)CN(CC(=O)Nc1ccc(F)cc1)CC2 | -0.566 | 
21 | Cc1cccc(NC(=O)c2nc[nH]c2C(=O)NCC(=O)OCc2ccccc2)c1 | 6.4 | 
22 | COc1ccc(C)c(Cn2c(-c3nonc3N)nc3ccccc32)c1 |  | 5.17 µM (active)
23 | CCCC(=O)N1CCC1(C)C(=O)NCc1ccc(SC)cc1 (centres undefined) | 18.2 | 
24 | Cc1ccccc1S(=O)(=O)NC(=O)C1(C)CCN1C(=O)C1(c2ccc(Cl)cc2)CC1 (centres undefined) | 28 | 
25 | Cc1ccc(S(=O)(=O)N2CCCCC2)cc1NC(=O)CCNC(=O)c1ccccc1Cl | 3.61 | 
26 | COc1cccc(OCc2cc(C(=O)N3CCN(C(=O)c4ccco4)CC3)no2)c1 | -1.71 | 
27 | O=C1C=C(c2ccc(Cl)cc2)C(=O)N1Nc1ccccc1 |  | 18.4 µM (active)
28 | COc1ccc(-c2nn(-c3ccccc3)cc2C(=O)Nc2nccs2)cc1OC | -22.5 | 
29 | CS(=O)(=O)Nc1ccc(C(=O)N2CCCC2)cc1 | 8.84 | 
